Measurements reported in the supplement of paper PMC11634586.
Structures can show the parent of a compound that is named as a salt.

The compounds below were run on NCI-H1688 (assay: inhibition of cell viability relative to untreated control (fraction); higher = stronger growth inhibition, active = 0.5 or more). Conditions: 30 µM; 24 h.
In short: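 NCI-H1688 small cell lung cancer cells were plated in 96-well plates at 3 × 10^3 cells/well, and 24 h later they were exposed to a natural compound library (TargetMol) at 30 µM for 24 h at 37°C with 5% CO2. Viability was measured in triplicate using Cell Counting Kit-8, read as absorbance at 450 nm. Inhibition of cell viability is given as a fraction, calculated from viability normalised to untreated cells.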

Row | Compound | inhibition of cell viability
1 | O=C[C@H](O)[C@@H](O)[C@H](O)CO (racemic) [DL-Xylose] | -0.162 (inactive)
2 | O=C(O)c1cc(O)c2c(c1)[C@@H]([C@H]1c3cc(C(=O)O)cc(O)c3C(=O)c3c(O[C@@H]4O[C@H](CO)[C@@H](O)[C@H](O)[C@H]4O)cccc31)c1cccc(O[C@@H]3O[C@H](CO)[C@@H](O)[C@H](O)[C@H]3O)c1C2=O [Sennoside B] | -0.103 (inactive)
3 | C=CCS[S+]([O-])CC=C (centres undefined) [Allicin] | -0.267 (inactive)
4 | Cc1cc(O)cc(O[C@@H]2O[C@H](CO)[C@@H](O)[C@H](O)[C@H]2O)c1 [Orcinol glucoside] | 0.0244 (inactive)
5 | Cn1c(=O)c2c(ncn2C)n(C)c1=O [Caffeine] | 0.0548 (inactive)
6 | CC[C@@]1(O)C(=O)OCc2c1cc1n(c2=O)Cc2cc3cc(O)ccc3nc2-1 [10-Hydroxycamptothecin] | 0.98 (active)
7 | C[C@@H]1O[C@@H](O[C@H]2[C@H](Oc3cc(O)c4c(=O)cc(-c5ccc(O)cc5)oc4c3)O[C@H](CO)[C@@H](O)[C@@H]2O)[C@H](O)[C@H](O)[C@H]1O [Rhoifolin] | 0.127 (inactive)
8 | O=C(O)[C@H]1O[C@@H](Oc2cc3oc(-c4ccccc4)cc(=O)c3c(O)c2O)[C@H](O)[C@@H](O)[C@@H]1O [Baicalin] | -0.127 (inactive)
9 | NC(=O)CC[C@H](N)C(=O)O [L-Glutamine] | -0.0181 (inactive)
10 | NCCC[C@H](N)C(=O)O [L-Ornithine] | -0.0432 (inactive)
11 | CC1=C(/C=C/C(C)=C/C=C/C(C)=C/C(=O)O)C(C)(C)CCC1 [Tretinoin] | 0.00396 (inactive)
12 | Cc1c(S(=O)(=O)O)oc2c1C(=O)C(=O)c1c-2ccc2c1CCCC2(C)C [Tanshinone IIA-sulfonic sodium] | -0.0961 (inactive)
13 | CCCCCCCCCCCCCCCC(=O)O [Palmitic acid] | 0.0796 (inactive)
14 | CC[C@@H]1C(=O)OC[C@@H]1Cc1cncn1C [(+)-Pilocarpine hydrochloride] | 0.197 (inactive)
15 | CC1(C)[C@@H](O[C@H]2O[C@H](C(=O)O)[C@@H](O)[C@H](O)[C@H]2O[C@@H]2O[C@H](C(=O)O)[C@@H](O)[C@H](O)[C@H]2O)CC[C@]2(C)[C@H]3C(=O)C=C4[C@@H]5C[C@@](C)(C(=O)O)CC[C@]5(C)CC[C@@]4(C)[C@]3(C)CC[C@@H]12 [Glycyrrhizin (Glycyrrhizic Acid)] | -0.0055 (inactive)
16 | C[C@H]1COC2=C1C(=O)C(=O)c1c2ccc2c1CCCC2(C)C [Cryptotanshinone] | 1 (active)
17 | C[C@@H]1O[C@@H](O[C@H]2[C@H](O[C@H]3CC[C@@]4(C)[C@@H](CC[C@]5(C)[C@@H]4CC=C4[C@@H]6CC(C)(C)CC[C@]6(C(=O)O[C@@H]6O[C@H](CO[C@@H]7O[C@H](CO)[C@@H](O[C@@H]8O[C@@H](C)[C@H](O)[C@@H](O)[C@H]8O)[C@H](O)[C@H]7O)[C@@H](O)[C@H](O)[C@H]6O)CC[C@]45C)[C@]3(C)CO)OC[C@H](O)[C@@H]2O)[C@H](O)[C@H](O)[C@H]1O [Hederacoside C] | 0.239 (inactive)
18 | O=C(/C=C/C=C/c1ccc2c(c1)OCO2)N1CCCCC1 [Piperine] | -0.249 (inactive)
19 | N[C@@H](Cc1ccc(O)c(O)c1)C(=O)O [Levodopa] | 0.167 (inactive)
20 | COc1ccc(-c2coc3cc(O)ccc3c2=O)cc1 [Formononetin] | 0.0427 (inactive)
21 | O=c1cc[nH]c(=O)[nH]1 [Uracil] | -0.231 (inactive)
22 | C/C=C/c1ccc(OC)cc1 [Trans-Anethole] | -0.146 (inactive)
23 | Cc1cc(O)cc(O)c1C(=O)O [Orsellinic acid] | -0.313 (inactive)
24 | C=CCc1ccc(O)c(OC)c1 [Eugenol] | -0.184 (inactive)
25 | OCCc1ccc(O)cc1 [Tyrosol] | 0.0116 (inactive)
26 | Nc1ccccc1C(=O)CC(N)C(=O)O (centres undefined) [Kynurenine] | -0.292 (inactive)
27 | CC(C)=C1C/C=C(\C)CC/C=C(\C)CC1=O [Germacrone] | 0.245 (inactive)
28 | Cn1cnc2c1c(=O)[nH]c(=O)n2C [Theobromine] | 0.0986 (inactive)
29 | O=C(O)/C=C/c1ccccc1 [Cinnamic acid] | -0.0303 (inactive)
